Assay results from PubChem BioAssay (Tox21).
“And” between values parts separate entries of the source, which are not always exact repeats. Identical values can stand only once. Records with an inconclusive call do not appear. Where a call stands in place of a potency, no number is given. Some structures have more than one record in an assay (separate samples or runs), and their calls can disagree. The source made the active and inactive calls. Unless noted, calls come from the whole dose curve; as a rule, active = well fitted curve in the direction sought with a large enough effect in the repeat runs; inconclusive = weak or mixed curves; inactive = no such curve, though single readings can be large; an effect the other way counts as inactive or inconclusive.

What was measured:
[1] = qHTS assay to identify small molecule agonists of the sonic hedgehog signaling (Shh) pathway (AID 1259368; calls by dose curve;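 note: NIH/3T3-derived 3T3Gli1-Luc cells carrying a stable Gli1-driven firefly luciferase reporter; series mostly up to about 92 µM; nearly all actives have a fitted effect of over 15% in size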)
How it was run: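 Quantitative high-throughput format using a Gli1-driven firefly luciferase reporter line derived from NIH/3T3 cells. After a 24 hr compound treatment at 37 C and 5% CO2, luminescence reported Gli1 response element activity.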

[2] = qHTS assay to identify small molecule antagonists of the sonic hedgehog signaling (Shh) pathway (AID 1259369; calls by dose curve; note: nearly all actives have a fitted effect of over 45% in size; note: potency is the fitted concentration of half-maximal effect)
How it was run: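 Stable Gli1-Luc reporter NIH/3T3 clone; quantitative HTS in stimulated mode with conditioned medium. Luminescence measured after 24hr compound treatment at 37 C.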

[3] = qHTS assay to identify small molecule agonists of the androgen receptor (AR) signaling pathway in the presence of an antagonist - cell viability counter screen (AID 1259379); note: nearly all actives have a fitted effect of over 25% in size; note: potency is the fitted concentration of half-maximal effect
How it was run: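 Nilutamide-containing (3.0uM final) MDA-kb2 cultures, 3,000 cells/well, were treated with compounds across 15 concentrations. After 16 hr at 37C with no CO2, cell viability was determined by CellTiter-Fluor fluorescence in the luciferase assay wells.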

[4] = biological target: Estrogen receptor (Homo sapiens) (UniProt P03372); test: qHTS assay to identify small molecule agonists of the estrogen receptor alpha (ER-alpha) signaling pathway in the presence of an antagonist (AID 1259383; calls by dose curve; note: nearly all actives have a fitted effect of over 15% in size; note: potency is the fitted concentration of half-maximal effect; for activation: top concentration of the series differs between compounds)
How it was run: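 Readout was ERE-driven luciferase luminescence in VM7Luc4E2 cells, which express full-length ER-alpha endogenously. Compounds were tested at 15 concentrations for 22hr alongside 10.0nM ICI-182,780 (final concentration).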

[5] = qHTS assay to identify small molecule agonists or antagonists of the thyroid stimulating hormone receptor (TSHR) signaling pathway - wild type cell line counter screen (AID 1259384; calls by dose curve)
How it was run: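 Wild-type HEK293 cells were plated 18 h at 37 C/5% CO2, pin-dosed with compound plus Ro20-1724 medium, held 30 min at room temperature, then given cAMP-d2 and anti-cAMP-cryptate; fluorescence was read after 1 h. Fifteen concentrations, triplicate.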

[6] = biological target: Thyrotropin receptor (Homo sapiens) (UniProt P16473); test: qHTS assay to identify small molecule antagonists of the thyroid stimulating hormone receptor (TSHR) signaling pathway (AID 1259385; calls by dose curve; note: nearly all actives have a fitted effect of over 20% in size; note: potency is the fitted concentration of half-maximal effect)
How it was run: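 TSHR-HEK293 cells were plated and held 18 h at 37C/5% CO2, then given compound plus Ro20-1724 and stimulated with TSH at 1.5 ng/mL final. After 30 min at room temperature, cAMP was detected with cAMP-d2/anti-cAMP-cryptate (1 h) by fluorescence.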

[7] = qHTS assay to identify small molecule agonists of the estrogen receptor alpha (ER-alpha) signaling pathway in the presence of an antagonist - cell viability counter screen (AID 1259386);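 note: series mostly up to about 92 µM; cells exposed to compounds for 22 h at 37 °C before the viability read; nearly all actives have a fitted effect of over 30% in size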
How it was run: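 In this counter screen, compound effects on VM7Luc4E2 viability were tested in the presence of the antagonist ICI-182,780 at 10.0nM final. Compounds were dosed at 15 concentrations, exposure lasted 22hr, and the CellTiter-Fluor signal was read.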

[8] = biological target: Progesterone receptor (Homo sapiens) (UniProt P06401); test: qHTS assay to identify small molecule agonists of the progesterone receptor (PR) signaling pathway (AID 1346784; calls by dose curve; note: nearly all actives have a fitted effect of over 30% in size; note: potency is the fitted concentration of half-maximal effect)
How it was run: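 Agonist qHTS: compounds pinned onto 3,000 PR-UAS-bla HEK 293T cells per well in charcoal-stripped serum medium, 16hr at 37C, then beta-lactamase activity measured by LiveBLAzer FRET fluorescence after 2 hours at room temperature.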

[9] = biological target: Progesterone receptor (Homo sapiens) (UniProt P06401); test: qHTS assay to identify small molecule antagonists of the progesterone receptor (PR) signaling pathway (AID 1346795; active = well fitted inhibition curve with a large enough effect in the signal ratio in the repeat runs, not every such curve was filed as active; the % refers to the signal ratio; note: potency is the fitted concentration of half-maximal effect)
How it was run: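 Antagonist mode with agonist R5020 at 1 nM final and 16 hr incubation at 37C. Reporter was beta-lactamase driven by UAS in HEK293T (PR-UAS-bla), 2% charcoal-stripped serum; signal from LiveBLAzer FRET substrate, 2 hr at room temperature.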

[10] = qHTS assay to identify small molecule antagonists of the TGF-beta/Smad signaling pathway - cell viability counter screen (AID 1346824); note: nearly all actives have a fitted effect of over 50% in size
How it was run: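 SBE-bla HEK 293T cells were plated overnight at 37 C, then given compounds in DMSO plus TGF-beta1 (added as 0.25 ng/mL solution) for 5 hr. After the bla read, CellTiter-Glo was added to the same wells and luminescence read after 30 min at room temperature.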

[11] = qHTS assay to identify small molecule agonists of the TGF-beta/Smad signaling pathway - cell viability counter screen (AID 1346829); note: top concentration of the series differs between compounds; nearly all actives have a fitted effect of over 45% in size
How it was run: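 Tox21 qHTS format: SBE-bla HEK 293T cells treated with DMSO-dissolved compounds for 5 hr; CellTiter-Glo luminescence after 30 min at room temperature.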

[12] = biological target: Thyrotropin-releasing hormone receptor (Homo sapiens) (UniProt P34981); test: qHTS assay to identify small molecule antagonists of the thyrotropin-releasing hormone receptor (TRHR) signaling pathway (AID 1346877; active = well fitted inhibition curve with a large enough effect in the repeat runs, not every such curve was filed as active; note: series mostly up to about 51 µM)
How it was run: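 Kinetic fluorescence (3 min, 1 s resolution) following stimulation with TRH at 1 nM final; HEK293 cells bearing human TRHR; 5 min compound preincubation at RT; concentration-response over 15 points, triplicates.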

[13] = qHTS assay to identify small molecule antagonists of the estrogen receptor beta (ER-beta) signaling pathway - cell viability counter screen (AID 1259382); note: series mostly up to about 92 µM; nearly all actives have a fitted effect of over 55% in size
How it was run: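 Viability is scored by CellTiter-Glo luminescence (30 min, room temperature) in ER-beta-UAS-bla HEK293T wells already read for reporter fluorescence. Compound exposure lasts 16 hr at 37C alongside 1nM 17-beta-estradiol in charcoal-stripped serum medium.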

[14] = biological target: Estrogen receptor beta (Homo sapiens) (UniProt Q92731); test: qHTS assay to identify small molecule agonists of the estrogen receptor beta (ER-beta) signaling pathway (AID 1259377; active = well fitted activation curve with a large enough effect in the signal ratio in the repeat runs, not every such curve was filed as active; the % refers to the signal ratio)
How it was run: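 Ratiometric beta-lactamase FRET read-out came after 2 h substrate loading at room temperature. It followed 16 h compound treatment at 37C of GripTite HEK293T cells carrying a UAS-bla reporter, plated in 2% charcoal-stripped FBS medium.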

[15] = biological target: Estrogen receptor beta (Homo sapiens) (UniProt Q92731); test: qHTS assay to identify small molecule antagonists of the estrogen receptor beta (ER-beta) signaling pathway (AID 1259378; active = well fitted inhibition curve with a large enough effect in the signal ratio in the repeat runs, not every such curve was filed as active; the % refers to the signal ratio)
How it was run: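 ER-beta-UAS-bla HEK293T (GripTite) cells in 2% charcoal-stripped FBS medium were preincubated 6 hr at 37C, dosed with compound, then stimulated with 1 nM E2 (final) for 16 hr; beta-lactamase reporter read by B/G FRET fluorescence after 2 hr substrate loading.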

[16] = qHTS assay to identify small molecule agonists of the estrogen receptor beta (ER-beta) signaling pathway - cell viability counter screen (AID 1259380); note: nearly all actives have a fitted effect of over 30% in size; note: potency is the fitted concentration of half-maximal effect
How it was run: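 Steps: plate ER-beta-UAS-bla HEK293T cells, rest 6 hr; add compounds in DMSO; incubate 16 hr at 37C, 5% CO2; add FRET substrate 2 hr; add CellTiter-Glo, wait 30 min at room temperature; read luminescence.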

[17] = qHTS assay to identify small molecule agonists of the TGF-beta/Smad signaling pathway (AID 1346859; active = well fitted activation curve with a large enough effect in the signal ratio in the repeat runs, not every such curve was filed as active; the % refers to the signal ratio; note: series mostly up to about 77 µM)
How it was run: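 Fluorescence (ex 405 nm; em 460 and 530 nm) was read 2 h after LiveBLAzer FRET substrate at RT. The preceding compound treatment of overnight-plated SBE-bla HEK293T cells lasted 5 h at 37 C.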

[18] = qHTS assay to identify small molecule antagonists of the progesterone receptor (PR) signaling pathway - cell viability counter screen (AID 1346798); note: series mostly up to about 92 µM; nearly all actives have a fitted effect of over 50% in size
How it was run: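 Cytotoxicity read as CellTiter-Glo luminescence (30 min, room temperature) in the same wells as the beta-lactamase readout. HEK293T PR-UAS-bla cells in charcoal-stripped 2% FBS received compound and R5020, then 16 h at 37C, 5% CO2.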

[19] = qHTS assay to identify small molecule agonists of the progesterone receptor (PR) signaling pathway - cell viability counter screen (AID 1346799; calls by dose curve; note: nearly all actives have a fitted effect of over 45% in size)
How it was run: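 Cytotoxicity measured by CellTiter-Glo luminescence (30 min, RT) in the same wells as the PR beta-lactamase agonist read. Those HEK293T cells had 16 h compound treatment at 37 C in 2% charcoal-stripped FBS medium.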

[20] = biological target: Androgen receptor (Homo sapiens) (UniProt P10275); test: qHTS assay to identify small molecule agonists of the androgen receptor (AR) signaling pathway in the presence of an antagonist (AID 1259381; calls by dose curve; note: nearly all actives have a fitted effect of over 15% in size)
How it was run: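 Reporter-gene luminescence from MDA-kb2 cells exposed 16hr at 37C (0% CO2) to 15-point compound titrations with 3.0uM final nilutamide as AR antagonist.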

Sequence of Thyrotropin-releasing hormone receptor (Homo sapiens) (P34981 whole entry, looked up): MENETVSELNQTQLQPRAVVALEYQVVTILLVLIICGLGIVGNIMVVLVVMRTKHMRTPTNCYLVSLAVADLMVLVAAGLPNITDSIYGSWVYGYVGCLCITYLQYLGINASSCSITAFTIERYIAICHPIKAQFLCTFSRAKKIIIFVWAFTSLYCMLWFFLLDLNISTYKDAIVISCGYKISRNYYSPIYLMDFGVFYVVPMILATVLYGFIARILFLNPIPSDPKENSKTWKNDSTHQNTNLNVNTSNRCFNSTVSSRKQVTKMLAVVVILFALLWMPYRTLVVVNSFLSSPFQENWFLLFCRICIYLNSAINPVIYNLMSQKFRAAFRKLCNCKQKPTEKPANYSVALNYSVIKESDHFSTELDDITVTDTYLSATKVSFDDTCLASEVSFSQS
Sequence of Progesterone receptor (Homo sapiens) (P06401 whole entry, looked up): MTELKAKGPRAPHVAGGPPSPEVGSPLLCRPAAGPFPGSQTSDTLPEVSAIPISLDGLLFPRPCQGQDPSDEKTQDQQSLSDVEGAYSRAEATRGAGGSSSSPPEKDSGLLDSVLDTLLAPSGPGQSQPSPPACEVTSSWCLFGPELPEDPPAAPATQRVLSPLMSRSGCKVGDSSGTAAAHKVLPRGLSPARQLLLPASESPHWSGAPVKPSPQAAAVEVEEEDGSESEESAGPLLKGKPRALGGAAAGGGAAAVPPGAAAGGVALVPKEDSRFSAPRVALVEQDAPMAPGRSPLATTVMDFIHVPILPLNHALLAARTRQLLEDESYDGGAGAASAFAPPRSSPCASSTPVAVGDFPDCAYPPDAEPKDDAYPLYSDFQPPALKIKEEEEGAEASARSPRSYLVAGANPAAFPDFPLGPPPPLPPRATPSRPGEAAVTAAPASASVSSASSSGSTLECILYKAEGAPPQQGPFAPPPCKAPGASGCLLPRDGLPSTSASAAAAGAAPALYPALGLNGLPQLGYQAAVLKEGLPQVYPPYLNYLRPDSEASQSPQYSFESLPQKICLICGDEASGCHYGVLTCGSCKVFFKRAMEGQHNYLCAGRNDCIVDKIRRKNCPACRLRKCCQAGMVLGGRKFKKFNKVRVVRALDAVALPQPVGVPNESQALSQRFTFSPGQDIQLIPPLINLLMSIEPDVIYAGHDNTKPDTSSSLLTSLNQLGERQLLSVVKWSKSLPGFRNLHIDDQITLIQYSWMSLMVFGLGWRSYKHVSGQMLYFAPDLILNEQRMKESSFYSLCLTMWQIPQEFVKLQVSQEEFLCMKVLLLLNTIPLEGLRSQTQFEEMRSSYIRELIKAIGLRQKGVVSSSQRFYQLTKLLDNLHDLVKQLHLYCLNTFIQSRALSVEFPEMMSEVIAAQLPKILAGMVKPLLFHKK
Sequence of Estrogen receptor (Homo sapiens) (P03372 whole entry, looked up): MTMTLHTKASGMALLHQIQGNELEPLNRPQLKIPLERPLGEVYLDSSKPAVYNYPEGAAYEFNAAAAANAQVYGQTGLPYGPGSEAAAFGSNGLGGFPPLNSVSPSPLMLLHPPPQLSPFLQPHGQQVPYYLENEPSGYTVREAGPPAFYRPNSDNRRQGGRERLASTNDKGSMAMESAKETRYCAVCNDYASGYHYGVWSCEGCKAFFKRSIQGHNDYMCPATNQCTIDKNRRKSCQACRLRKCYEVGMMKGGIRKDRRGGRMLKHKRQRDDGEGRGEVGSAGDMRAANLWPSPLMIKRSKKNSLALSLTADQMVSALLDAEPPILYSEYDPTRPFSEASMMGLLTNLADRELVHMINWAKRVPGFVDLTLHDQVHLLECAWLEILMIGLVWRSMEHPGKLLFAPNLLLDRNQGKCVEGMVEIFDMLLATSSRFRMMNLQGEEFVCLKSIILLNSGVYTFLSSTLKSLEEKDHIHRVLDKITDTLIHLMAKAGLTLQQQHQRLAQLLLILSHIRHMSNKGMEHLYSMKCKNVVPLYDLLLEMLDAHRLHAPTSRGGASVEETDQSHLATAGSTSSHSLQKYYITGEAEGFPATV
Sequence of Estrogen receptor beta (Homo sapiens) (Q92731 whole entry, looked up): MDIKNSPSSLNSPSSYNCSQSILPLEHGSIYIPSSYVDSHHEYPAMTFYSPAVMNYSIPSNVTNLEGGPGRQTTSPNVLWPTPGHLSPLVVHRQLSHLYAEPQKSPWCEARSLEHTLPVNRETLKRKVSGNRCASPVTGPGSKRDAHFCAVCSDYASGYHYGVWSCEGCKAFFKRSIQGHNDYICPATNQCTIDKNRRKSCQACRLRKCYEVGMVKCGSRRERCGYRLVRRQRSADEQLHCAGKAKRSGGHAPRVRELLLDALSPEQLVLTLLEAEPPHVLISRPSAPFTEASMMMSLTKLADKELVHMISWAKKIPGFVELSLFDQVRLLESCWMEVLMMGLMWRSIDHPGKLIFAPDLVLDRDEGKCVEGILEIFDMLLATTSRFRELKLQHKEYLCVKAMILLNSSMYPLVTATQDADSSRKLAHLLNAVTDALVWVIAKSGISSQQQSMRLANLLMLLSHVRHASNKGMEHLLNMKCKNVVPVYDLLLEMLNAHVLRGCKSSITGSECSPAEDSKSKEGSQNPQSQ
Sequence of Thyrotropin receptor (Homo sapiens) (P16473 whole entry, looked up): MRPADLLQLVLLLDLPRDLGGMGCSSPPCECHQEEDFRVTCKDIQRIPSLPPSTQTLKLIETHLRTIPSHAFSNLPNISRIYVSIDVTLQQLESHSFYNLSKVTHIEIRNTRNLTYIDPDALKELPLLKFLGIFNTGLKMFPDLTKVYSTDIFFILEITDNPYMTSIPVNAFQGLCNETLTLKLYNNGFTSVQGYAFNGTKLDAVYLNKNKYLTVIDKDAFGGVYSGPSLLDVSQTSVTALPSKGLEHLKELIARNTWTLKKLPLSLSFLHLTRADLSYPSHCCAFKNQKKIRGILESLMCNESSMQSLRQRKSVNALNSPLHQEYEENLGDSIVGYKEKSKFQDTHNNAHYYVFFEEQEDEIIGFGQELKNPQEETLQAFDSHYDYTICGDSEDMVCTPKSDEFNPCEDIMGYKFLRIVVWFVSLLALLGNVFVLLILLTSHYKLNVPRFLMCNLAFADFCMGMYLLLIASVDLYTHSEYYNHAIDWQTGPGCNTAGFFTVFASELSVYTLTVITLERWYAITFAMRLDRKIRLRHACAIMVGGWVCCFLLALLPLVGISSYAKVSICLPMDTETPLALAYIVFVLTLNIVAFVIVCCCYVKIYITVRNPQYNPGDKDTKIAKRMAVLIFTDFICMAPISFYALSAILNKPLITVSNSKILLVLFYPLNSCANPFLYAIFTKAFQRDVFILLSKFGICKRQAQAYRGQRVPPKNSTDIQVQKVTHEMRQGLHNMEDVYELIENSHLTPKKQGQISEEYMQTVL
Sequence of Androgen receptor (Homo sapiens) (P10275 whole entry, looked up): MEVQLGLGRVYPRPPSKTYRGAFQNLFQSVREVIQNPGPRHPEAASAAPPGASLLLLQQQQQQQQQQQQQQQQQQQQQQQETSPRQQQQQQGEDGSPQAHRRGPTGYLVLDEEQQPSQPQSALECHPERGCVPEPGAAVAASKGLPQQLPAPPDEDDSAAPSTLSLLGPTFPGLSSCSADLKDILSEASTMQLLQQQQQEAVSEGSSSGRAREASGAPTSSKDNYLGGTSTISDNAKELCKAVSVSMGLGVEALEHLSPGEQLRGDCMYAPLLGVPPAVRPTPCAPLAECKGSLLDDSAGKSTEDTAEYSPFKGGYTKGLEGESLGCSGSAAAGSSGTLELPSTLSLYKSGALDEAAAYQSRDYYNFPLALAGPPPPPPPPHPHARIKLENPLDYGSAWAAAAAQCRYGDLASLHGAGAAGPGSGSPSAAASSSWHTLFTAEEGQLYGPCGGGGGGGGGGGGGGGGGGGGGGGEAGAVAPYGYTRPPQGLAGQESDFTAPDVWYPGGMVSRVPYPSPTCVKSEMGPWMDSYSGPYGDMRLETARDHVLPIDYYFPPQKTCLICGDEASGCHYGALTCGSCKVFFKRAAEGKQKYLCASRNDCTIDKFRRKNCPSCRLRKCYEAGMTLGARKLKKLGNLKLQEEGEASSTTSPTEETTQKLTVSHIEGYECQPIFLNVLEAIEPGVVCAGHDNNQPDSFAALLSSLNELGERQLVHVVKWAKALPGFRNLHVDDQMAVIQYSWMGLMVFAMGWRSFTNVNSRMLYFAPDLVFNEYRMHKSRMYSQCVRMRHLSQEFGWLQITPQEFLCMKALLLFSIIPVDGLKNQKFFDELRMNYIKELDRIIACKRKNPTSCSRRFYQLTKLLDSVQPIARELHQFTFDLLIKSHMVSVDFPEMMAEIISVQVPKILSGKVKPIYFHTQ

Row | Structure (SMILES) | Potency [1] | Potency [2] | Potency [3] | Potency [4] | outcome [5] | Potency [6] | Potency [7] | Potency [8] | Potency [9] | Potency [10] | Potency [11] | Potency [12] | Potency [13] | Potency [14] | Potency [15] | Potency [16] | outcome [17] | Potency [18] | Potency [19] | Potency [20]
1 | Brc1ccc(Oc2ccccc2)cc1 | inactive | 31.4 µM (active) and inactive | inactive | inactive | inactive | inactive | inactive | inactive | inactive | inactive | inactive | inactive | – | – | – | – | – | – | – | –
2 | COCCOCCO | inactive | 27.3 µM (active) | inactive | inactive | inactive | inactive | inactive | inactive | – | – | – | – | inactive | – | – | – | – | – | – | –
3 | CN1[C@@H]2CC[C@H]1CC(OC(=O)c1cc(Cl)cc(Cl)c1)C2 (some centres not stated) | inactive | – | inactive | inactive | inactive | 26.6 µM (active) | inactive | inactive | inactive | inactive | inactive | inactive | inactive | inactive | inactive | 26.6 µM (active) | inactive | – | – | –
4 | O=C(C(Cl)(Cl)Cl)C(Cl)(Cl)Cl | inactive | inactive | inactive | inactive | – | – | inactive | inactive | inactive | inactive | inactive | inactive | inactive | – | – | inactive | – | inactive | inactive | –
5 | N#CCc1ccccc1 | inactive | – | inactive | inactive | inactive | inactive | inactive | inactive | inactive | inactive | inactive | – | inactive | inactive | inactive | inactive | inactive | inactive | – | –
6 | CC(Cl)C(C)Cl (configuration not stated) | inactive | – | inactive | inactive | – | – | – | inactive | inactive | inactive | inactive | – | inactive | inactive | inactive | inactive | inactive | inactive | inactive | –
7 | ClCC(Br)CBr (configuration not stated) | inactive | – | inactive | inactive | inactive | inactive | inactive | inactive | inactive | inactive | inactive | – | inactive | inactive | inactive | inactive | inactive | inactive | inactive | –
8 | C/C=C/C=O | inactive | inactive | inactive | – | – | – | – | – | inactive | inactive | inactive | – | – | – | – | – | inactive | inactive | inactive | –
9 | CCOP(=S)(OCC)SCSCC | inactive | – | inactive | inactive | inactive | inactive | – | inactive | – | inactive | inactive | inactive | inactive | inactive | inactive | inactive | inactive | inactive | – | –
10 | CC(C)O.CC(C)O.OCCN(CCO)CCO.OCCN(CCO)CCO.[Ti] | inactive | inactive | inactive | – | inactive | inactive | inactive | inactive | inactive | inactive | inactive | – | inactive | – | – | inactive | inactive | inactive | – | –
11 | BrCC(Br)C1CCC(Br)C(Br)C1 (configuration not stated) | inactive | inactive | inactive | – | inactive | – | inactive | inactive | – | – | – | inactive | inactive | – | – | inactive | – | inactive | inactive | –
12 | ClC=C(Cl)Cl | inactive | inactive | inactive | inactive | inactive | inactive | inactive | inactive | inactive | inactive | inactive | inactive | – | – | – | inactive | – | inactive | inactive | –
13 | c1ccoc1 | inactive | – | inactive | inactive | inactive | inactive | inactive | inactive | inactive | inactive | inactive | – | inactive | inactive | inactive | inactive | – | inactive | – | –
14 | CC(=O)NC1CCSC1=O (configuration not stated) | inactive | inactive | inactive | inactive | inactive | inactive | inactive | inactive | inactive | inactive | inactive | inactive | – | – | – | inactive | inactive | inactive | – | –
15 | c1cc2ccc3cccc4ccc(c1)c2c34 | inactive | inactive | inactive | 64.1 µM (active) | – | inactive | inactive | inactive | – | – | – | inactive | – | – | – | 32.1 µM (active) | inactive | – | – | –
16 | C=COC(C)=O | inactive | inactive | inactive | – | inactive | inactive | inactive | inactive | inactive | inactive | – | – | inactive | – | – | inactive | inactive | inactive | – | –
17 | CCn1cc[n+](C)c1 | inactive | inactive and 19.3 µM (active) and 38.8 µM (active) | inactive and 27.6 µM (active) | – | – | – | inactive | inactive and 15.3 µM (active) | inactive | inactive | inactive | – | inactive | – | – | inactive | inactive | inactive | inactive | –
18 | CC/C(=N\OC/C=C/Cl)C1=C(O)CC(C2CCOCC2)CC1=O (configuration not stated) | inactive | – | inactive | – | inactive | inactive | inactive | inactive | inactive | inactive | – | – | inactive | inactive | inactive | inactive | – | inactive | inactive | –
19 | COP(=O)(OC)O/C(=C/Cl)c1cc(Cl)c(Cl)cc1Cl | inactive | 57.5 µM (active) | – | inactive | inactive | – | – | – | 14.5 µM (active) | inactive | – | – | inactive | – | – | – | – | inactive | inactive | inactive
